# Experimental data: PubChem BioAssay (Tox21)
# Values joined by “and” are separate entries in the source; they are usually repeats but may differ in a detail not shown here. Equal entries are not always repeated. Results filed as inconclusive are left out. Where a call stands in place of a potency, no number is given. Some structures have more than one record in an assay (separate samples or runs), and their calls can disagree. Active and inactive are the calls of the source. Unless noted, the call rests on the fitted dose curve; in most records, active means well fitted curve in the direction sought with a large enough effect in the repeat runs; inconclusive means weak or mixed curves; inactive means no such curve, though single readings can be large; an effect the other way counts as inactive or inconclusive.
# Assays:
# [1] = qHTS RealTime-Glo MT Cell Viability Assay in HEK293 cells - 0 hour (AID 1224880); further: top concentration of the series differs between compounds; nearly all actives have a fitted effect of over 45% in size
# How it was run: (§1)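 Tox21 screen in HEK293 using RealTime-Glo MT chemistry, with cells and reagent co-dispensed. Luminescence proportional to viable cell number was captured at intervals during 40 h compound exposure at 37 C.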
# [2] = A CellTox Green Cytotoxicity Assay to monitor cytotoxicity in HEK293 cells - 32 hour (AID 1224881); further: nearly all actives have a fitted effect of over 40% in size; further: potency means the concentration at half of the fitted maximal effect
# How it was run: (§2)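 Seeding of HEK293 cells together with cytotoxicity dye preceded a 5 h incubation at 37 C/5% CO2. Test compounds in DMSO were then added and fluorescence monitored across 40 h.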
# [3] = A CellTox Green Cytotoxicity Assay to monitor cytotoxicity in HepG2 cells - 0 hour (AID 1224882); further: nearly all actives have a fitted effect of over 35% in size
# How it was run: (§3)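 Nonlytic assay: viable cells exclude the dye, so fluorescence scales with cell death. HepG2 at 600 cells/well, compounds added after 5 h, signal read across 40 h.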
# [4] = A CellTox Green Cytotoxicity Assay to monitor cytotoxicity in HepG2 cells - 32 hour (AID 1224883); further: nearly all actives have a fitted effect of over 50% in size; further: potency means the concentration at half of the fitted maximal effect
# How it was run: as §3
# [5] = A CellTox Green Cytotoxicity Assay to monitor cytotoxicity in HEK293 cells - 8 hour (AID 1224884); further: nearly all actives have a fitted effect of over 35% in size
# How it was run: as §2
# [6] = qHTS RealTime-Glo MT Cell Viability Assay in HepG2 cells - 16 hour (AID 1224885); further: nearly all actives have a fitted effect of over 50% in size; further: potency means the concentration at half of the fitted maximal effect
# How it was run: (§4)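 Tox21 10K library screened in qHTS format on HepG2 cells carrying RealTime-Glo reagents. Compounds were added after a 5 h preincubation, and the luminescent signal from continuous culture was measured repeatedly during 40 h treatment.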
# [7] = qHTS RealTime-Glo MT Cell Viability Assay in HEK293 cells - 24 hour (AID 1224886); further: nearly all actives have a fitted effect of over 50% in size; further: potency means the concentration at half of the fitted maximal effect
# How it was run: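 Luminescence generated by NanoLuc from substrate produced by living HEK293 cells served as the viability signal. Each value reflects the reading at its stated time point during continuous 40 h compound exposure at 37 C.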
# [8] = qHTS RealTime-Glo MT Cell Viability Assay in HEK293 cells - 8 hour (AID 1224887); further: nearly all actives have a fitted effect of over 50% in size; further: potency means the concentration at half of the fitted maximal effect
# How it was run: as §1
# [9] = qHTS RealTime-Glo MT Cell Viability Assay in HepG2 cells - 0 hour (AID 1224889); further: nearly all actives have a fitted effect of over 50% in size
# How it was run: as §4
# [10] = A CellTox Green Cytotoxicity Assay to monitor cytotoxicity in HepG2 cells - 8 hour (AID 1224890); further: nearly all actives have a fitted effect of over 45% in size
# How it was run: as §3
# [11] = qHTS assay to identify small molecule antagonists of the estrogen receptor alpha (ER-alpha) signaling pathway using the BG1 cell line in the presence of 0.1 nM 17-beta-estradiol - cell viability counter screen (AID 1259241); further: nearly all actives have a fitted effect of over 40% in size
# How it was run: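 Live-cell protease activity (CellTiter-Fluor fluorescence, 30 min) was read in the same wells after VM7Luc4E2 cells had been exposed to compounds with 0.1 nM 17beta-estradiol for 22 hr at 37C.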
# [12] = qHTS assay to identify small molecule antagonists of the androgen receptor (AR) signaling pathway using the MDA cell line in the presence of 0.5 nM R1881 - cell viability counter screen (AID 1259242); further: nearly all actives have a fitted effect of over 45% in size
# How it was run: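 R1881 at 0.5 nM final stimulated MDA-kb2 cells during 16 hr compound treatment at 37C. Cytotoxicity read: CellTiter-Fluor fluorescence after 30 min.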
# [13] = target: Estrogen receptor (Homo sapiens) (UniProt P03372); test: qHTS assay to identify small molecule antagonists of the estrogen receptor alpha (ER-alpha) signaling pathway using the BG1 cell line in the presence of 0.1 nM 17-beta-estradiol (AID 1259244); further: nearly all actives have a fitted effect of over 50% in size
# How it was run: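 VM7Luc4E2; 4xERE-luciferase; 0.1 nM E2 final; 22 h co-incubation, 37C; ONE-Glo luminescence after 30 min at room temperature.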
# [14] = qHTS assay to identify small molecule HDAC inhibitors (AID 1259364);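 further: wild-type HCT-116 cells with endogenous class I/II HDAC activity; top concentration of the series differs between compounds; nearly all actives have a fitted effect of over 45% in size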
# How it was run: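 Relative class I and II HDAC activity is taken from the luminogenic signal in HCT-116 cells, with compound exposure 2 hr and reagent development 30 min at room temperature.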
# [15] = qHTS assay to identify small molecule HDAC inhibitors - cell viability counter screen (AID 1259365)
# How it was run: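 HCT-116 (wild type), 1,500 cells/well, overnight 37C/5% CO2; compound in DMSO 2hr; CellTiter-Glo 30min RT; luminescence read.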
# [16] = qHTS assay to identify small molecule agonists of the sonic hedgehog signaling (Shh) pathway - cell viability counter screen (AID 1259366); further: nearly all actives have a fitted effect of over 50% in size; further: potency means the concentration at half of the fitted maximal effect
# How it was run: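 CellTiter-Fluor fluorescence read-out, 1 hr at 37C, added after 23hr compound exposure. Cells: 3T3 Gli1-Luc, an NIH/3T3 clone with stably integrated Gli1-Luc reporter, plated 4hr before compound.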
# [17] = qHTS assay to identify small molecule antagonists of the sonic hedgehog signaling (Shh) pathway - cell viability counter screen (AID 1259367); further: nearly all actives have a fitted effect of over 55% in size; further: potency means the concentration at half of the fitted maximal effect
# How it was run: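 NIH/3T3-derived Gli1-Luc reporter cells (2,000 per well) rested 4 hr at 37 C, then received DMSO compounds plus conditioned medium. After 23 hr of treatment, CellTiter-Fluor was added for 1 hr at 37C and fluorescence read.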
# [18] = qHTS assay to identify small molecule phospholipidosis (PLD) inducers (AID 1259344; active means well fitted curve in the direction sought with a large enough effect; an effect the other way counts as inactive or inconclusive)
# How it was run: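 HepG2 cells on collagen I, attached 4 h at 37 C, were co-treated with compound and LipidTOX Red dye for 24 h at 37 C, then fixed with paraformaldehyde plus Hoechst 33342 and imaged by high-content microscopy for phospholipid accumulation.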
# [19] = target: Androgen receptor (Homo sapiens) (UniProt P10275); test: qHTS assay to identify small molecule antagonists of the androgen receptor (AR) signaling pathway using the MDA cell line in the presence of 0.5 nM R1881 (AID 1259243); further: nearly all actives have a fitted effect of over 50% in size
# How it was run: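 We exposed MDA-kb2 cells to compounds under 0.5 nM R1881 stimulation for 16 hr at 37C and quantified MMTV-driven luciferase by luminescence.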
# [20] = A CellTox Green Cytotoxicity Assay to monitor cytotoxicity in HEK293 cells - 16 hour (AID 1224888); further: nearly all actives have a fitted effect of over 35% in size
# How it was run: as §2
# Androgen receptor (Homo sapiens), sequence (P10275 whole entry, looked up): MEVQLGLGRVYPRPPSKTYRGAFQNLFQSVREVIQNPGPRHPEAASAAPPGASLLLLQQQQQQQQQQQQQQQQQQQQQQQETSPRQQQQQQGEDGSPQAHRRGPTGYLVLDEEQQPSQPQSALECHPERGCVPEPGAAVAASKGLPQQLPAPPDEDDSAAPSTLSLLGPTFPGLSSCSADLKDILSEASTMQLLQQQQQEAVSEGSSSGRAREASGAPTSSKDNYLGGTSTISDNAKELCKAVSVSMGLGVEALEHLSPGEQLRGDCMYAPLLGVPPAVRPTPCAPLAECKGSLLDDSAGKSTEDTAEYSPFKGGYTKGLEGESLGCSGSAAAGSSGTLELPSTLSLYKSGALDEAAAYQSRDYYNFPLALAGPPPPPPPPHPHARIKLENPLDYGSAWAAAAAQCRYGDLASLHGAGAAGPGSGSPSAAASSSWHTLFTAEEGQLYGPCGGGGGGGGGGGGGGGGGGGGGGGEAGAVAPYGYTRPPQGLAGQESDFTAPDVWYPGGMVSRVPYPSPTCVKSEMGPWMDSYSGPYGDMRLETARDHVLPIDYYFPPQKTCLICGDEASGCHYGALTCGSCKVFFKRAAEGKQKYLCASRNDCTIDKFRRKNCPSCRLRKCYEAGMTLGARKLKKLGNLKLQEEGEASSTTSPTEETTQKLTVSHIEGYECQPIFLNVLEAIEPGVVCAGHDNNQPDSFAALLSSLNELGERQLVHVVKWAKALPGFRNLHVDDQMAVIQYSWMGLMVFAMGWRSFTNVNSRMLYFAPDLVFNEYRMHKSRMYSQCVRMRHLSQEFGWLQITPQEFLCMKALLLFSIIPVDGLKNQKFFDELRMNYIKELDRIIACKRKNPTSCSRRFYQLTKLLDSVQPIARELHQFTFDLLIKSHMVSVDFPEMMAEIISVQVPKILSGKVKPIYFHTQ
# Estrogen receptor (Homo sapiens), sequence (P03372 whole entry, looked up): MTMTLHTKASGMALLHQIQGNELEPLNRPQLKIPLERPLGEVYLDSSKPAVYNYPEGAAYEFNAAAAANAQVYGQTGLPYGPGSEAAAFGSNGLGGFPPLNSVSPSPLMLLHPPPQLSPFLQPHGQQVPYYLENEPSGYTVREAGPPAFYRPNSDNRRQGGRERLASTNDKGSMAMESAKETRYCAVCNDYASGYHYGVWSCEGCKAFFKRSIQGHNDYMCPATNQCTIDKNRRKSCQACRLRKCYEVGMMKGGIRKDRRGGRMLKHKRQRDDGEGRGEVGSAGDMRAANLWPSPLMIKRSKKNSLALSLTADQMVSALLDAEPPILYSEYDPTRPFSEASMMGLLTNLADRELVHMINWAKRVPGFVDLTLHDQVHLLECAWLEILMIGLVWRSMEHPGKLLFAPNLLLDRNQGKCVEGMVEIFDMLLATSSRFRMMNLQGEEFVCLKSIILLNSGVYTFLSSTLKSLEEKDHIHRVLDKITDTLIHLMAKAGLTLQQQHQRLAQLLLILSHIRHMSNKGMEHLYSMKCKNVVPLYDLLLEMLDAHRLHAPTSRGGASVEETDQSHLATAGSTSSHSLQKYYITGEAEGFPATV
smiles,measurement,setting,value
CN(N=O)c1ccc([N+](=O)[O-])cc1,Potency,[1],inactive
same,Potency,[2],inactive
same,Potency,[3],inactive
same,Potency,[4],43.6 µM (active)
same,Potency,[5],inactive
same,Potency,[6],inactive
same,Potency,[7],inactive
same,Potency,[8],inactive
same,Potency,[9],inactive
same,Potency,[10],inactive
same,Potency,[11],inactive
same,Potency,[12],inactive
same,Potency,[13],inactive
same,Potency,[14],inactive
same,Potency,[15],inactive
same,Potency,[16],inactive
same,Potency,[17],inactive
N#CCc1ccccc1,Potency,[1],inactive
same,Potency,[2],inactive
same,Potency,[3],inactive
same,Potency,[4],inactive
same,Potency,[5],inactive
same,Potency,[6],inactive
same,Potency,[7],inactive
same,Potency,[8],inactive
same,Potency,[9],inactive
same,Potency,[10],inactive
same,Potency,[12],inactive
same,Potency,[13],inactive
same,Potency,[14],inactive
same,Potency,[15],inactive
same,Potency,[16],inactive
same,Potency,[17],inactive
CCC(C)(NC(=O)c1cc(Cl)c(C)c(Cl)c1)C(=O)CCl (stereo unspecified),Potency,[1],inactive
same,Potency,[2],43.9 µM (active)
same,Potency,[3],inactive
same,Potency,[4],49.3 µM (active)
same,Potency,[5],inactive
same,Potency,[6],49.3 µM (active)
same,Potency,[7],24.7 µM (active)
same,Potency,[8],27.7 µM (active)
same,Potency,[9],inactive
same,Potency,[10],inactive
same,Potency,[13],inactive
same,Potency,[15],inactive
same,Potency,[16],43.5 µM (active)
same,Potency,[17],21.8 µM (active)
Cn1sc(Cl)cc1=O,Potency,[1],inactive
same,Potency,[2],inactive
same,Potency,[3],inactive
same,Potency,[4],inactive
same,Potency,[5],inactive
same,Potency,[6],inactive
same,Potency,[7],inactive
same,Potency,[8],inactive
same,Potency,[9],inactive
same,Potency,[10],inactive
same,Potency,[11],inactive
same,Potency,[12],inactive
same,Potency,[13],inactive
same,outcome,[18],inactive
same,Potency,[14],inactive
same,Potency,[15],inactive
same,Potency,[16],inactive
same,Potency,[17],inactive
CC1C(=O)C[C@]2(C(C)C)C[C@H]12 (stereo partly specified),Potency,[1],inactive
same,Potency,[2],inactive
same,Potency,[3],inactive
same,Potency,[4],inactive
same,Potency,[5],inactive
same,Potency,[6],inactive
same,Potency,[7],inactive
same,Potency,[8],inactive
same,Potency,[9],inactive
same,Potency,[10],inactive
same,Potency,[11],inactive
same,Potency,[12],inactive
same,Potency,[15],inactive
same,Potency,[16],inactive
same,Potency,[17],inactive
C[N+](C)(C)CCCl,Potency,[1],inactive
same,Potency,[2],inactive
same,Potency,[3],inactive
same,Potency,[4],inactive
same,Potency,[5],inactive
same,Potency,[6],inactive
same,Potency,[7],inactive
same,Potency,[8],inactive
same,Potency,[9],inactive
same,Potency,[10],inactive
same,Potency,[11],inactive
same,Potency,[12],inactive
same,Potency,[19],inactive
same,Potency,[13],inactive
same,Potency,[14],inactive
same,Potency,[15],inactive
same,Potency,[16],inactive
same,Potency,[17],inactive
CCC(Cl)CCl (stereo unspecified),Potency,[1],inactive
same,Potency,[2],inactive
same,Potency,[3],inactive
same,Potency,[4],inactive
same,Potency,[5],inactive
same,Potency,[6],inactive
same,Potency,[7],inactive
same,Potency,[8],inactive
same,Potency,[9],inactive
same,Potency,[10],inactive
same,Potency,[11],inactive
same,Potency,[12],inactive
same,Potency,[13],inactive
same,Potency,[14],inactive
same,Potency,[15],inactive
same,Potency,[16],inactive
same,Potency,[17],inactive
NCCCNCCCN,Potency,[1],inactive
same,Potency,[2],62.6 µM (active)
same,Potency,[3],inactive
same,Potency,[4],inactive
same,Potency,[5],inactive
same,Potency,[6],inactive
same,Potency,[7],inactive
same,Potency,[8],inactive
same,Potency,[9],inactive
same,Potency,[10],inactive
same,Potency,[12],inactive
same,Potency,[19],inactive
same,Potency,[15],inactive
same,Potency,[16],inactive
same,Potency,[17],inactive
CCn1cc[n+](C)c1,Potency,[1],inactive
same,Potency,[2],inactive
same,Potency,[3],inactive
same,Potency,[4],inactive
same,Potency,[5],inactive
same,Potency,[6],inactive
same,Potency,[7],inactive and 1.75 µM (active)
same,Potency,[8],inactive
same,Potency,[9],inactive
same,Potency,[10],inactive
same,Potency,[11],inactive
same,Potency,[12],inactive
same,Potency,[14],inactive
same,Potency,[15],inactive
same,Potency,[16],inactive
same,Potency,[17],inactive
CCc1ccc(C(=O)NN(C(=O)c2cc(C)cc(C)c2)C(C)(C)C)cc1,Potency,[1],inactive
same,Potency,[2],inactive
same,Potency,[3],inactive
same,Potency,[4],inactive
same,Potency,[5],inactive
same,Potency,[6],inactive
same,Potency,[7],inactive
same,Potency,[8],inactive
same,Potency,[20],inactive
same,Potency,[9],inactive
same,Potency,[10],inactive
same,Potency,[12],inactive
same,Potency,[14],inactive
same,Potency,[15],inactive
same,Potency,[16],2.17 µM (active)
same,Potency,[17],2.43 µM (active)
CC(C)(C)C(O)C(Oc1ccc(Cl)cc1)n1cncn1 (stereo unspecified),Potency,[1],inactive
same,Potency,[2],inactive
same,Potency,[3],inactive
same,Potency,[4],43.6 µM (active)
same,Potency,[5],inactive
same,Potency,[6],inactive
same,Potency,[7],12.3 µM (active)
same,Potency,[20],inactive
same,Potency,[9],inactive
same,Potency,[10],inactive
same,Potency,[11],inactive
same,Potency,[12],inactive
same,PLD induction,[18],-1.67% [at 3.15 µM] (inactive)
same,Potency,[15],inactive
same,Potency,[16],inactive
ClCC(Br)CBr (stereo unspecified),Potency,[1],inactive
same,Potency,[2],inactive
same,Potency,[3],inactive
same,Potency,[4],inactive
same,Potency,[5],inactive
same,Potency,[6],inactive
same,Potency,[7],inactive
same,Potency,[8],inactive
same,Potency,[9],inactive
same,Potency,[10],inactive
same,Potency,[11],inactive
same,Potency,[12],inactive
same,Potency,[13],inactive
same,Potency,[14],inactive
same,Potency,[15],inactive
same,Potency,[16],inactive
same,Potency,[17],inactive
BrCCCCBr,Potency,[1],inactive
same,Potency,[2],inactive
same,Potency,[3],inactive
same,Potency,[4],inactive
same,Potency,[5],inactive
same,Potency,[6],inactive
same,Potency,[7],inactive
same,Potency,[8],inactive
same,Potency,[9],inactive
same,Potency,[10],inactive
same,Potency,[11],inactive
same,Potency,[12],inactive
same,Potency,[13],inactive
same,Potency,[14],inactive
same,Potency,[15],inactive
same,Potency,[16],inactive
same,Potency,[17],inactive
O=C(OC1CCCCC1)c1ccccc1C(=O)OC1CCCCC1,Potency,[1],inactive
same,Potency,[2],inactive
same,Potency,[3],inactive
same,Potency,[4],inactive
same,Potency,[5],inactive
same,Potency,[6],inactive
same,Potency,[7],inactive
same,Potency,[8],inactive
same,Potency,[9],inactive
same,Potency,[10],inactive
same,Potency,[11],inactive
same,Potency,[12],inactive
same,Potency,[13],inactive
same,Potency,[14],inactive
same,Potency,[15],inactive
same,Potency,[16],inactive
same,Potency,[17],inactive
O=NN1CCCCCC1,Potency,[1],inactive
same,Potency,[2],inactive
same,Potency,[3],inactive
same,Potency,[4],inactive
same,Potency,[5],inactive
same,Potency,[6],inactive
same,Potency,[7],inactive
same,Potency,[8],inactive
same,Potency,[9],inactive
same,Potency,[10],inactive
same,Potency,[11],inactive
same,Potency,[12],inactive
same,Potency,[19],inactive
same,Potency,[13],inactive
same,Potency,[14],inactive
same,Potency,[15],inactive
same,Potency,[16],inactive
same,Potency,[17],inactive
